Assay [1] deals with Leukocyte tyrosine kinase receptor (Homo sapiens) (UniProt P29376). The note with it: at 1 µM.
The target of assay [2] is Tyrosine-protein kinase Lyn (Homo sapiens) (UniProt P07948). Conditions: at 0.1 µM.
Assay [3] has the same target. Conditions: at 1 µM.
The target is the same in assay [4]. Conditions: at 0.1 µM. This is another data set of the same source.
Assay [5] shares this target. Conditions: at 1 µM. This is another data set of the same source.
Assay [6] concerns the target T1, Tyrosine-protein kinase Mer (Homo sapiens) (UniProt Q12866).
T1 sequence (whole entry): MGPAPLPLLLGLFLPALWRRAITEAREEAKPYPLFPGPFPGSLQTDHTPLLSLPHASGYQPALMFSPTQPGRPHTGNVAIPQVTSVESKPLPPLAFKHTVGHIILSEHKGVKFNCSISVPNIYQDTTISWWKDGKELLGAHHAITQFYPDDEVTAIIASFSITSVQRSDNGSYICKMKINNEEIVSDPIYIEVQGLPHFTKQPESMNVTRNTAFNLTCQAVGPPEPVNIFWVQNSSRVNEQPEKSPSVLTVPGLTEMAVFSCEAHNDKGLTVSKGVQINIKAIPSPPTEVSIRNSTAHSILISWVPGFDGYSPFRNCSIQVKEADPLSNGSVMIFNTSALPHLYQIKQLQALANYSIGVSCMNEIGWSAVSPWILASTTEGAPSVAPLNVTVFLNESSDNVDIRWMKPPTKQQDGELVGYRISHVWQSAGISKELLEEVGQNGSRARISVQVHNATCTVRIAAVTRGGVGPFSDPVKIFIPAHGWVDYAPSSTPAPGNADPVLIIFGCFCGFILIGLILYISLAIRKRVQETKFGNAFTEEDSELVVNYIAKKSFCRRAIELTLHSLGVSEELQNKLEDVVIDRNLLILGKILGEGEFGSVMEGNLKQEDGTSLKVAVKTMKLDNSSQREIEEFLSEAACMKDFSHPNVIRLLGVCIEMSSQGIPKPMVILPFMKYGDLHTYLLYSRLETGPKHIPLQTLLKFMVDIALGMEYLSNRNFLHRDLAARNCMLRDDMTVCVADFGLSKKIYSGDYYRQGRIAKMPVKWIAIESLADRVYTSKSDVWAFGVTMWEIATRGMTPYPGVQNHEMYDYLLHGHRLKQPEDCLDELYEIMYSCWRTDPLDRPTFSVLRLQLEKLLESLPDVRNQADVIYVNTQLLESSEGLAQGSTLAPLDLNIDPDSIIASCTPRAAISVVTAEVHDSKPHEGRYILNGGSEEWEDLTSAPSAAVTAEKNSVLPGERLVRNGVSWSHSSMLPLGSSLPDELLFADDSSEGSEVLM
The note with it: at 0.1 µM.

Assay [7] has as its target T1, Tyrosine-protein kinase Mer (Homo sapiens). Conditions: at 1 µM.
The target in assay [8] is Hepatocyte growth factor receptor (Homo sapiens) (UniProt P08581). Conditions: at 0.1 µM.
For assay [9] the target is unchanged. The note with it: at 1 µM.
Assay [10] addresses T2, Muscle, skeletal receptor tyrosine-protein kinase (Homo sapiens) (UniProt O15146).
T2 sequence (whole entry): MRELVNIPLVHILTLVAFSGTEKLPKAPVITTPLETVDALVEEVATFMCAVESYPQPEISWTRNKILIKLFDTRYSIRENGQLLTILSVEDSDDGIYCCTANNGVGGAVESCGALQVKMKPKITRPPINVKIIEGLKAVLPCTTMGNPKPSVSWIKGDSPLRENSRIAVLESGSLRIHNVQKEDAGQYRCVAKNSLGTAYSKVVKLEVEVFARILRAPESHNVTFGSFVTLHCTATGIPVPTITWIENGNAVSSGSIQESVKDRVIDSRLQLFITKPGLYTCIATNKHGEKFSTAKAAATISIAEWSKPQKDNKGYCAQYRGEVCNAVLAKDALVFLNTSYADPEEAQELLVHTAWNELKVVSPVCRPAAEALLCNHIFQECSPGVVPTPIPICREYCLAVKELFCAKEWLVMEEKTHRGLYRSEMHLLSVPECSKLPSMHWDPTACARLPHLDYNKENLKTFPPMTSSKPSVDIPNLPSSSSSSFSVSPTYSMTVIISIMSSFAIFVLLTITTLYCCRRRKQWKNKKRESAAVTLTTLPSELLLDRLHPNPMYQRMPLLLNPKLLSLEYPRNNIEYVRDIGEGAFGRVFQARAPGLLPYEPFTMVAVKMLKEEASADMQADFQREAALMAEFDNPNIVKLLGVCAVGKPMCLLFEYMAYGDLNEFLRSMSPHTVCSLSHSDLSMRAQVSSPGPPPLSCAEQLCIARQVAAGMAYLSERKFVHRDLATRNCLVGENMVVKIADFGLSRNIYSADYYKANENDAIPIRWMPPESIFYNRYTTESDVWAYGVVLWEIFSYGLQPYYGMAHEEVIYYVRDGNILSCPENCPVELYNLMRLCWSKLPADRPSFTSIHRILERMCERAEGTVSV
Conditions: at 0.1 µM.

Molecules are shown by their SMILES.

The inhibition is the change of the read-out against control, counted positive when it falls.

Leukocyte tyrosine kinase receptor (Homo sapiens), sequence (P29376 whole entry): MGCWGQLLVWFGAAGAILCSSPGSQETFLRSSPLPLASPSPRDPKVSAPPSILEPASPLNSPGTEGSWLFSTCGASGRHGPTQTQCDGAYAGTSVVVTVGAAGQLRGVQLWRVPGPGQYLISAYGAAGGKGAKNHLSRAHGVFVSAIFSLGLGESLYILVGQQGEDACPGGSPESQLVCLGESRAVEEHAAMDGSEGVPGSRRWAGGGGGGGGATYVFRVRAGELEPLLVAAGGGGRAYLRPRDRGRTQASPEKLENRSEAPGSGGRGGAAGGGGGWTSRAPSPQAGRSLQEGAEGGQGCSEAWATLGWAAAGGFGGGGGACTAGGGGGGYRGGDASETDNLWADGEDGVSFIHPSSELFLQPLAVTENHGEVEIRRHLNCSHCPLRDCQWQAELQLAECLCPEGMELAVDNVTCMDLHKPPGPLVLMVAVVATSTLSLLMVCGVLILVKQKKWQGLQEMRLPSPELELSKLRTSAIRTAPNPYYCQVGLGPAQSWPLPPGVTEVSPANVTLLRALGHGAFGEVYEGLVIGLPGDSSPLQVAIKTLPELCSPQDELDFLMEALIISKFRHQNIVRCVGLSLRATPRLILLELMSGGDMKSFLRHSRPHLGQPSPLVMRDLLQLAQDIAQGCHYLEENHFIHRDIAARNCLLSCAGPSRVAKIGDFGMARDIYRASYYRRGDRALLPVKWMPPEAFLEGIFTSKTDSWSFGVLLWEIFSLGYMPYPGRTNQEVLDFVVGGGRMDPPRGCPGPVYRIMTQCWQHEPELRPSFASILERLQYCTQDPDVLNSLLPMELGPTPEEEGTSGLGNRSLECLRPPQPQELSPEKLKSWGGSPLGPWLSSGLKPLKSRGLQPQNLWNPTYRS
Hepatocyte growth factor receptor (Homo sapiens), sequence (P08581 whole entry): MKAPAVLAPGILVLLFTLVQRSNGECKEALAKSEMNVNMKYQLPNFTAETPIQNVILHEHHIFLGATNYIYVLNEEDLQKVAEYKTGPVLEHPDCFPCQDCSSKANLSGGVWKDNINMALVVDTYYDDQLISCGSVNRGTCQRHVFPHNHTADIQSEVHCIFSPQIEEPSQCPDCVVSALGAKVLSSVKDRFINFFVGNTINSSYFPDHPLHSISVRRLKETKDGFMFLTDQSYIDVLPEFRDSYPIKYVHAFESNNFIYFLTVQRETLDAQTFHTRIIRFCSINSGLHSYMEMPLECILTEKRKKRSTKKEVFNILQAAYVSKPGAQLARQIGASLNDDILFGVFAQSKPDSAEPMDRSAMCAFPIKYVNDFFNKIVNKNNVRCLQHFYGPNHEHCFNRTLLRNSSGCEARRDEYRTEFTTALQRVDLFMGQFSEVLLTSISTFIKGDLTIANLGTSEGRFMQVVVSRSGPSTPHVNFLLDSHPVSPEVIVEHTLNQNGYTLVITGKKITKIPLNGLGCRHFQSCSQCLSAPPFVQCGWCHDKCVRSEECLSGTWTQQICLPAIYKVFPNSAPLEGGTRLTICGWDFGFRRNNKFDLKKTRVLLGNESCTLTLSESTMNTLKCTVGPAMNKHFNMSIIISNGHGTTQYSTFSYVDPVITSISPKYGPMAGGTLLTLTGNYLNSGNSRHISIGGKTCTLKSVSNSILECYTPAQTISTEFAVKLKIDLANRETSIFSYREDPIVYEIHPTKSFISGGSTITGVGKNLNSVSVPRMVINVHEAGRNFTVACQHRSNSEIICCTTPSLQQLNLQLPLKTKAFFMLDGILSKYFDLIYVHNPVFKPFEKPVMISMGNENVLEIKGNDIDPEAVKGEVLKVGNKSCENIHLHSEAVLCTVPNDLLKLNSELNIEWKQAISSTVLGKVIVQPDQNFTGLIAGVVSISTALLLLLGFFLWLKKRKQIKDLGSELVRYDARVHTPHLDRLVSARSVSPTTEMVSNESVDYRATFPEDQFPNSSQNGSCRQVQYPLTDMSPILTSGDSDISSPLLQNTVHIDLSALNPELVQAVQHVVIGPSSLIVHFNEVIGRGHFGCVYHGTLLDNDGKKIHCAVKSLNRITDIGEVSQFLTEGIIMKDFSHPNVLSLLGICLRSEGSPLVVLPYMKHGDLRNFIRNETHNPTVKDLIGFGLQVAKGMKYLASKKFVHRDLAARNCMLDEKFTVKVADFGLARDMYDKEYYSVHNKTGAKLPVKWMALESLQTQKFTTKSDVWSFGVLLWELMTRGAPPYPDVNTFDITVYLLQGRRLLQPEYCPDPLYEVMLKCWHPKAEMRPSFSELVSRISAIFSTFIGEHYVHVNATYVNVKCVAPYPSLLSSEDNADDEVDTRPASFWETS
Tyrosine-protein kinase Lyn (Homo sapiens), sequence (P07948 2-512 limits assumed): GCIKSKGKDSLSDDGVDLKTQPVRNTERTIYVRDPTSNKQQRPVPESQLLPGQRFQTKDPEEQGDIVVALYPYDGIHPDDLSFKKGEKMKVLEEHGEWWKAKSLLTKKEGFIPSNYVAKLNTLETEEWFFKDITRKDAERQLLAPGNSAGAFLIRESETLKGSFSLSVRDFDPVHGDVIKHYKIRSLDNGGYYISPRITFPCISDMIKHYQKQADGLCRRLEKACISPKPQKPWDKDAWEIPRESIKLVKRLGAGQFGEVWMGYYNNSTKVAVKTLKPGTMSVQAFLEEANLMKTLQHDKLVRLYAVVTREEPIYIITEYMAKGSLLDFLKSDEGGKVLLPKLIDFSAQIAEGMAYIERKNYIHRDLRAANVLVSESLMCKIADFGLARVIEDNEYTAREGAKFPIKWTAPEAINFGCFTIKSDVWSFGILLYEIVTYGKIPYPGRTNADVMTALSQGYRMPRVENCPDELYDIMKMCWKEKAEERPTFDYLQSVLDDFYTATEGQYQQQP

For `CCn1c(-c2nonc2N)nc2c(C#CC(C)(C)O)nc(CN3CCCC3)cc21`, the inhibition is -0.04% in assay [1]; -1.54% in assay [2]; 0.2% in [3]; -1.39% in [4]; 0.5% in assay [5]; -0.28% in [6]. Moreover, the inhibition was found to be 0.18% in assay [7], 5.85% in assay [8], 5.28% in assay [9] and 0.58% in assay [10].
On to `COc1cc2ncn(-c3cc(O[C@@H](C)c4ccccc4Cl)c(C(N)=O)s3)c2cc1OC`, for which the inhibition in assay [1] was 4.56%; in [2] it was 6.39%; in [3], 28.6%; in [4] it was 4.74%; in [5], 22%; in assay [6], 4.25%. For the same compound, the inhibition in assay [7] amounted to 10.3%; in [8] it was 4.76%; in assay [9], 3.23%; in [10] it was 2.77%.
On to `CS(=O)(=O)CCN(CC#N)Cc1ccc(-c2ccc3ncnc(Nc4ccc(OCc5cccc(F)c5)c(Cl)c4)c3c2)o1`, for which the inhibition in assay [1] came out at 1.95%; in [2], 2.44%; in assay [3], 3.17%; in assay [4] it was 1.32%; in assay [5], 1.72%; in [6], 2.77%. Moreover, the inhibition in assay [7] was 2.05%; in assay [8] it was 7.6%; in assay [9] it was 2.64%; in assay [10], 1.44%.
`COc1cccc(-n2ncc3c(N/N=C/c4cccc(F)c4)ncnc32)c1`: the inhibition in assay [1] was 1.7%; in assay [2], 13.9%; in assay [3], 55.9%; in [4] it was 10.2%; in assay [5] it was 50.7%; in assay [6], 0.34%. The inhibition was 7.16% in assay [7], 7.49% in assay [8], 17.2% in assay [9] and 3.52% in assay [10].
Take `[O-][S+]1CCN(Cc2ccc(-c3ccc4ncnc(Nc5ccc(OCc6ccccc6)c(F)c5)c4c3)o2)CC1`: the inhibition turned out to be 3.33% in assay [1]; 2.19% in assay [2]; 5.34% in assay [3]; 1.2% in assay [4]; 1.42% in [5]; 42.1% in assay [6]. The inhibition in [7] was 81.8%; in assay [8], 6.51%; in [9], 0.93%; in [10], 1.44%.
For `Fc1cccc(COc2ccc(Nc3ncnc4sc(-c5cccs5)cc34)cc2Cl)c1`, the inhibition in assay [1] amounted to 1.68%; in assay [2], 0.57%; in [3] it was 1.59%; in [4], 0.13%; in [5] it was 2.6%; in assay [6], 1.5%. Besides, the inhibition is 0.96% in assay [7], -1.35% in assay [8], -0.09% in [9] and -0.17% in assay [10].
As to `NCc1ccc(-c2nc(-c3ccc(Cl)c(O)c3)c(-c3ccncc3)[nH]2)cc1`, the inhibition was 1.88% in assay [1]; 6.73% in assay [2]; 42.8% in [3]; 4.81% in [4]; 37.1% in [5]; -0.12% in assay [6]. Moreover, the inhibition in assay [7] stood at 6.1%; in assay [8], 5.53%; in assay [9] it was 14.5%; in assay [10] it was 0.08%.
For `Cc1nnc(-c2ccc(C)c(-c3ccc(C(=O)Nc4cccc(C#N)c4)cc3)c2)o1`, the inhibition in assay [1] worked out at 1.76%; in assay [2] it was 3.98%; in assay [3], 6.36%; in assay [4], 2.18%; in [5], 5.78%; in [6], 0.8%. For the same compound, the inhibition in [7] is 2.51%; in assay [8] it was 3.66%; in assay [9], -0.54%; in assay [10], 2.58%.
Take `CCn1c(-c2nonc2N)nc2c(N3CCCC3)nccc21`: the inhibition in assay [1] is -0.6%; in [2] it was 1.31%; in [3] it was -0.07%; in assay [4], 1.13%; in [5] it was 0.52%; in [6] it was 0.24%. The inhibition in assay [7] was 1.56%; in assay [8], -3.32%; in [9], -1.91%; in assay [10], 1.25%.
Consider `Cc1ccc(C(=O)NC2CCCCC2)cc1-c1ccc(C(=O)NCC2CC2)cc1`, for which the inhibition was 0.02% in assay [1]; 2.9% in assay [2]; 2.6% in assay [3]; 1.53% in assay [4]; 0.34% in [5]; 1.63% in assay [6]. Moreover, the inhibition in assay [7] worked out at 3.6%; in assay [8], 4.53%; in assay [9], 5.05%; in assay [10] it was 6.01%.
With `Cc1cccc(-c2n[nH]cc2-c2ccc3ncccc3n2)n1`, the inhibition in [1] was 0.08%; in [2], 0.89%; in assay [3], 7.91%; in assay [4], 0.34%; in assay [5], 7.01%; in [6] it was -0.08%. Further, the inhibition was 0.84% in assay [7], 2.89% in assay [8], -1.62% in assay [9] and 0.64% in assay [10].
`CCc1cccc(NC(=O)Nc2ccc(Oc3ccc4nc(NC(=O)OC)[nH]c4c3)cc2)c1`: the inhibition in [1] is 0.04%; in [2], 10%; in assay [3], 20.8%; in [4] it was 7.66%; in assay [5], 15.2%; in assay [6], 2.96%. Further, the inhibition in [7] was determined as 3.11%; in assay [8], 15.7%; in assay [9], 27.4%; in assay [10], 16.2%.
Turning to `CC1=C(C(=O)Nc2ccc3[nH]ncc3c2)C(c2ccc(Cl)c(Cl)c2)CC(=O)N1` (stereo not given), the inhibition stood at 0.02% in assay [1]; 3.35% in [2]; 9.96% in assay [3]; 2.18% in [4]; 7.24% in assay [5]; 0.79% in assay [6]. Further, the inhibition in assay [7] is 1.25%; in assay [8], -0.1%; in assay [9], 5.85%; in assay [10] it was 2.88%.
Regarding `CN1CCC(C(=O)Nc2n[nH]c3nnc(-c4ccccc4)cc23)CC1`, the inhibition amounted to 4.51% in assay [1]; 5.18% in [2]; 4.72% in assay [3]; 2.24% in assay [4]; 3.51% in [5]; 1.95% in assay [6]. Besides, the inhibition in assay [7] was determined as 7.11%; in assay [8], 1.78%; in [9], 3.43%; in assay [10] it was 3.93%.
In the case of `COc1cc2ncn(-c3cc(O[C@H](C)c4ccccc4Cl)c(C(N)=O)s3)c2cc1OC`, the inhibition in [1] was 11.3%; in assay [2] it was 6.61%; in assay [3], 27.9%; in assay [4] it was 5.21%; in assay [5], 23.9%; in assay [6], 5.63%. Further, the inhibition in assay [7] was 22.6%; in assay [8], 4.85%; in assay [9], 17%; in [10], 29.3%.
Regarding `CCCN1CCC(Oc2cc(Nc3nc(Nc4cccc(F)c4C(N)=O)c4cc[nH]c4n3)c(OC)cc2Cl)CC1`, the inhibition was 68.8% in assay [1]; 0% in assay [2]; 2.61% in assay [3]; -0.77% in [4]; 1.89% in [5]; 0.64% in [6]. The inhibition is 2.77% in assay [7], -1.41% in [8], -2.15% in assay [9] and 3.31% in assay [10].
`Cn1cc(C=C2C(=O)Nc3cccnc32)c2ccccc21`: the inhibition amounted to 5.51% in assay [1]; 6.97% in [2]; 41.8% in [3]; 5.53% in assay [4]; 36% in [5]; 2.2% in assay [6]. The inhibition in assay [7] was found to be 16.9%; in assay [8], 0.96%; in assay [9], 5.5%; in assay [10], 3.74%.

Source of the values: ChEMBL document CHEMBL1961873, “Compounds: GSK PKIS; Assays: Nanosyn kinase panel” (2012).
